DRD3 agonist: D3 dopamine receptor (human) agonism; AID 652048; 410,000 compounds, 0.58% hits; P35462; D3R DiscoveRx beta-arrestin cells, luminescence, 90 min; max activation, %; in the data active = max activation above about 30%
Target sequence (P35462 whole entry, looked up): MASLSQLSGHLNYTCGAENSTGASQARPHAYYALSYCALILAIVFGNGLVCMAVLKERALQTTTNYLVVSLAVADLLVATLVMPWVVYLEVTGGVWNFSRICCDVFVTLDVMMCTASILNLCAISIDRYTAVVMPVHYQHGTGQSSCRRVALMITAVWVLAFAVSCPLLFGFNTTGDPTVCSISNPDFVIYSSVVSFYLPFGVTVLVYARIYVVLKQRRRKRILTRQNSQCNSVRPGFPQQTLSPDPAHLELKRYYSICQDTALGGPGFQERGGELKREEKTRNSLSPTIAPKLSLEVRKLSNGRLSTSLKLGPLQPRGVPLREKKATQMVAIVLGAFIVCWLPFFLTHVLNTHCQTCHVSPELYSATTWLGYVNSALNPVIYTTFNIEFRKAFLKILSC
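Agonist-mode cell screen: cells plated at 1500/well and incubated overnight at 37 °C, then exposed to library compounds for 90 min at 37 °C. Detection reagent was added for 30–60 min at room temperature, and luminescence was read.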
Nrf2 ARE act: activators of Nrf2 (ARE) signaling; 410,000 compounds, 0.31% hits; Potency, µM (highest dose often 46.1 µM), usual class: activators; AREc32 ARE-luciferase reporter (MCF7-derived line), luminescence, 24 h; note: nearly all actives have a fitted effect of over 65% in size
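ARE activation measured as luciferase luminescence (Steady-Glo, 30 min RT) in AREc32_Fluc cells after 24 hr compound exposure at 37 deg C, 5% CO2; cells seeded overnight at 1000/well in OPTI-MEM, 5% FBS.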
DRD3 antagonist: antagonists of human D3 dopamine receptor; D3R cells, DiscoveRx beta-arrestin luminescence, antagonist mode; stronger effect = lower value; AID 652054; P35462; 360,000 compounds, 2.5% hits; max response, negative = inhibition, %; in the data active = max response below about -50%; inconclusive = no clear call, values can overlap the other calls
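Cells expressing the human receptor were seeded at 1500 cells/well, incubated overnight at 37 degrees C in 5% CO2, then exposed to library compounds with dopamine controls for 90 minutes at 37 degrees C before luminescent detection.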
GRP78 ERSR act: ER stress response induction in glioma | U87-MG GRP78 promoter luciferase reporter, 16 h | Potency, µM, usual class: activators | 420,000 compounds, 0.02% hits | AID 602332; note: series mostly up to about 76 µM; nearly all actives have a fitted effect of over 35% in size
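ERSR induction read as luciferase luminescence (Bright-Glo, 10 min at room temperature) in stably transfected human U87-MG glioma cells exposed to compounds for 16 h, using GRP78 as sensor.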
Each line names hits and unclear results; the compound was inactive in the other large screens; ! = repeats disagree. Sampled rows, rich in hits. Any-hit rate of the full collection: about 3%. Unless noted, calls come from the whole dose curve; as a rule, active = well fitted curve in the direction sought with a large enough effect; inconclusive = small, poorly fitted or top-dose-only effect, or another doubt; inactive = no such curve, though single readings can be large; an effect the other way counts as inactive or inconclusive.

C=C(C)[C@@H]1CC=C(CN2CCN(Cc3ccccc3)CC2)CC1	DRD3 antagonist -65
CCc1c(-c2cccc(Cl)c2)ncn1Cc1cccc(-c2ccccc2)c1	none (no result: Nrf2 ARE act, GRP78 ERSR act)
CN(C)c1ccc(/C=C/c2ccnc3c(-c4ccccc4)cccc23)cc1	none (no result: DRD3 agonist, Nrf2 ARE act, DRD3 antagonist)
C/C(=C\C(=O)c1ccccc1)Nc1ccc(Cl)c(Br)c1	DRD3 antagonist -55
CC(=O)c1cccc(CN2CCCC(C(=O)c3ccc4c(c3)OCO4)C2)c1 (configuration not stated)	none
O=C(c1cccc(C(F)(F)F)c1)C1CCCN(Cc2cccn2-c2ncccn2)C1 (configuration not stated)	DRD3 antagonist -54
CS(=O)(=O)N(CC(=O)N1CCN(Cc2ccccc2)CC1)c1ccccc1Br	DRD3 antagonist -58
CN(C)CCNC(=O)c1ccc2c(=O)n(Cc3ccc(Cl)cc3)c(=S)[nH]c2c1	DRD3 antagonist -58
O=S(=O)(/N=C(/Sc1ccccc1)c1ccccc1)c1ccc(Cl)cc1	none (no result: DRD3 agonist, Nrf2 ARE act, DRD3 antagonist)
CCc1cc(C(=O)NNC(=S)Nc2ccccc2C)cs1	DRD3 antagonist -97
O=C(O)CCCNc1cc(N2CCN(C(=O)c3ccco3)CC2)c2noc3c2c1C(=O)c1ccccc1-3	Nrf2 ARE act inconclusive
CCN(CC)C1CCN(C(=O)c2cnn(-c3nccc(-c4ccccc4OC)n3)c2-c2ccco2)C1 (configuration not stated)	none (no result: DRD3 agonist, Nrf2 ARE act, DRD3 antagonist)
CCN(CC)c1ccc(C(=C2C=CC(=[N+](CC)CC)C=C2)c2ccccc2)cc1	DRD3 antagonist -105
CCOC(=O)C1(CCOc2ccccc2)CCN(Cc2ccc(C(=O)OC)cc2)CC1	DRD3 antagonist -59.8
Nc1ccc2cccnc2c1	none (no result: DRD3 agonist, Nrf2 ARE act, DRD3 antagonist)
O=C(c1cccc(F)c1F)N1CCOc2ccc(CN3CCN(Cc4ccccn4)CC3)cc2C1	none (no result: DRD3 agonist, Nrf2 ARE act, DRD3 antagonist)
CCOc1ccc(C(=O)NCC(c2cccs2)N(C)C)cc1OCC (configuration not stated)	DRD3 antagonist -58.8
O=C(NC(c1ccc(Cl)cc1)c1cnccn1)C1CCN(CCOc2ccc(F)cc2)CC1 (configuration not stated)	DRD3 antagonist inconclusive
CCN1C(=O)CC(N2CCC(Nc3ccc(OC)cc3)CC2)C1=O (configuration not stated)	none
COc1cccc(OCc2ccc(Cn3nc(NC(=O)NCCc4ccc(OC)c(OC)c4)c4ccccc43)cc2)c1	DRD3 antagonist -108.2
Cc1ccc2[nH]c(CN3CCC(CO)(CC4CCCCO4)CC3)c(C)c2c1 (configuration not stated)	DRD3 antagonist -61
Cn1c(Cn2nnc3ccccc32)nnc1SCC(=O)N1c2ccccc2Sc2ccccc21	DRD3 antagonist -55
COC(=O)CN1C(c2ccc(OC)cc2)=Nc2ccc(Cl)cc2C1c1ccccc1 (configuration not stated)	DRD3 antagonist -60
C[n+]1ccc(/C=C/c2ccc(C=S)cc2)c2ccccc21	none (no result: DRD3 agonist, Nrf2 ARE act, DRD3 antagonist)
CCOc1ccc(C(c2c(O)cc(C)n(CCOC)c2=O)N2CCC(C)CC2)cc1 (configuration not stated)	none (no result: DRD3 antagonist)
OC(CN1CCN(c2ccccn2)CC1)Cn1c2ccc(Cl)cc2c2cc(Cl)ccc21 (configuration not stated)	DRD3 agonist 45.3
CCc1ccc2occ(CC(=O)N(Cc3ccc(N(C)C)cc3)C3CCS(=O)(=O)C3)c2c1 (configuration not stated)	none (no result: DRD3 antagonist)
CN1CCCN(C2C3CC4CC(C3)CC2C4)CC1 (configuration not stated)	DRD3 antagonist -91.7, GRP78 ERSR act inconclusive
Cc1cnc2ccccc2c1C	none (no result: DRD3 agonist, Nrf2 ARE act, DRD3 antagonist)
Cc1cccc(NC(=S)NC2CC3CCC(C2)N3Cc2ccco2)c1 (configuration not stated)	DRD3 antagonist inconclusive
OCC1OC(OC2C(CO)OC(OC3C(CO)OC(O)C(O)C3O)C(O)C2O)C(O)C(O)C1O (configuration not stated)	none (no result: DRD3 agonist, Nrf2 ARE act, DRD3 antagonist)
COc1ccccc1CN1CCC2(CCC(CNC(=O)c3ccccc3N(C)C)O2)CC1 (configuration not stated)	none (no result: DRD3 agonist, Nrf2 ARE act, DRD3 antagonist)
O=C(/C=C\c1ccccc1)NC1CC(=O)N(c2ccccc2)C1 (configuration not stated)	DRD3 agonist 45 (no result: DRD3 antagonist)
NS(=O)(=O)c1nn2cc(-c3ccccc3)nc2s1	none (no result: DRD3 agonist, Nrf2 ARE act, DRD3 antagonist)
CCN1CCCC1CN(Cc1cc2ccc(C)cc2[nH]c1=O)C(=S)Nc1cccc(OC)c1 (configuration not stated)	DRD3 antagonist -88
CCCNC(=O)c1ccc(CN2CCc3ccccc3C2)cc1	none
Cc1ccccc1N=C1Nc2ccccc2N[C@]12C[C@H]1CCCC(=O)N3CC[C@@H](C2)[C@@H]13	none (no result: DRD3 agonist, Nrf2 ARE act, DRD3 antagonist)
Oc1cc2c(cc1CN1CCN(c3ncccn3)CC1)OCO2	DRD3 agonist 42
CCC[C@@H](CN1CCC[C@H]1CN1C(N)=NC[C@H]1CC(C)C)N1C[C@@H]([C@H](C)CC)N(CCc2ccc(Cl)c(Cl)c2)C1=N	DRD3 antagonist inconclusive

Assay outcomes deposited in PubChem by National Center for Advancing Translational Sciences (NCATS).
